Assay results from PubChem BioAssay (Tox21).
Several values for one entry are separate records, joined by “and”; a condition that tells them apart may be missing. Identical values can stand only once. Results filed as inconclusive are left out. Entries that show only a call come without a potency. A structure can be active in one record and inactive in another. Activity calls are given as the source filed them. Unless noted, calls come from the whole dose curve; as a rule, active = well fitted curve in the direction sought with a large enough effect in the repeat runs; inconclusive = weak or mixed curves; inactive = no such curve, though single readings can be large; an effect the other way counts as inactive or inconclusive.

Assay: qHTS assay to identify small molecule antagonists of the estrogen related receptor (ERR) signaling pathway from Tox21 library (AID 1224848); note: nearly all actives have a fitted effect of over 50% in size; note: potency is the fitted concentration of half-maximal effect
Details: ERR reporter cell line, luciferase antagonist mode, 18 h; series mostly up to 92.4 µM
How it was run: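 Antagonist-mode screen of the Tox21 10K library in an NTP-provided ERR reporter cell line; 18 h compound exposure at 37 C, luminescence measured with ONE-Glo.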

| Compound | Potency |
| --- | --- |
| C=CCN=C=S | inactive |
| COc1nc(NC(C)C)nc(NC(C)C)n1 | inactive |
| ClC(Cl)c1ccccc1 | inactive |
| O=P1(NCCCl)OCCCN1CCCl (stereo not drawn) | inactive |
| COC(C)(C)CCCC(C)C/C=C/C(C)=C/C(=O)OC(C)C (stereo not drawn) | inactive |
| Cc1cc(O)ccc1Cl | inactive |
| O=C(O)Cc1ccccc1 | inactive |
| OC[C@@H](O)[C@H]1O[C@@H]2O[C@H](C(Cl)(Cl)Cl)O[C@@H]2[C@H]1O | inactive |
| CNC(=O)O/N=C(\SC)C(=O)N(C)C | inactive |
| CN(C)NC(=O)CCC(=O)O | inactive |
| Cc1ccc(N)cc1 | inactive |
| Cc1ccc(O)c(C)c1 | inactive |
| COC(=O)Nc1cccc(OC(=O)Nc2cccc(C)c2)c1 | inactive |
| C=C(C)C(=O)OCC(CC)CCCC (stereo not drawn) | 24.8 µM (active) and inactive |
| OCCCCO | inactive |
| OCc1ccco1 | inactive |
| CN(C)C(=O)Cl | inactive |
| CCNc1nc(Cl)nc(NC(C)C)n1 | inactive |

Assay: qHTS assay to identify small molecule agonists of the estrogen related receptor (ERR) signaling pathway from Tox21 library (AID 1224849; calls by dose curve; note: nearly all actives have a fitted effect of over 15% in size)
Details: ERR reporter cell line, ONE-Glo luciferase, 18 h; at 42.5 µM (top of the series)
How it was run: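 ERR reporter cell line (NTP) seeded, rested 6 h at 37 C/5% CO2, then pinned with Tox21 compounds in DMSO. After 18 h at 37 C, ONE-Glo luciferase luminescence was read following 30 min at room temperature.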

| Compound | activity change, positive = activation |
| --- | --- |
| O=P1(NCCCl)OCCCN1CCCl (stereo not drawn) | -0.35% (inactive) |
| COC(C)(C)CCCC(C)C/C=C/C(C)=C/C(=O)OC(C)C (stereo not drawn) | 0.0177% (inactive) |
| Cc1cc(O)ccc1Cl | 6.83% (inactive) |
| O=C(O)Cc1ccccc1 | -0.0869% (inactive) |

Same assay, conditions: ERR reporter cell line, ONE-Glo luciferase, 18 h; at 92.4 µM (top of the series)

| Compound | activity change, positive = activation |
| --- | --- |
| C=CCN=C=S | 10.8% (inactive) and 0.847% (inactive) |
| COc1nc(NC(C)C)nc(NC(C)C)n1 | 1.12% (inactive) and 6.24% (inactive) |
| ClC(Cl)c1ccccc1 | 8.64% (inactive) and 1.48% (inactive) |
| O=P1(NCCCl)OCCCN1CCCl (stereo not drawn) | 5.99% (inactive) and 1.11% (inactive) |
| COC(C)(C)CCCC(C)C/C=C/C(C)=C/C(=O)OC(C)C (stereo not drawn) | -14.1% (inactive) |
| Cc1cc(O)ccc1Cl | 0.807% (inactive) and 6.83% (inactive) |
| O=C(O)Cc1ccccc1 | -3.48% (inactive) |
| OC[C@@H](O)[C@H]1O[C@@H]2O[C@H](C(Cl)(Cl)Cl)O[C@@H]2[C@H]1O | 4.33% (inactive) and 6.3% (inactive) |
| CCOc1ccc(N)cc1 | -23.9% (inactive) and -14.2% (inactive) |
| CN(C)NC(=O)CCC(=O)O | 4.6% (inactive) and 12.8% (active) |
| Cc1ccc(N)cc1 | 14.9% (active) and 11.9% (inactive) |
| Cc1ccc(O)c(C)c1 | -0.712% (inactive) and 11.3% (inactive) |
| COC(=O)Nc1cccc(OC(=O)Nc2cccc(C)c2)c1 | 26.6% (active) and 34.9% (active) |
| C=C(C)C(=O)OCC(CC)CCCC (stereo not drawn) | -78.2% (inactive) and 4.6% (inactive) |
| OCCCCO | 2.81% (inactive) and 0.133% (inactive) |
| OCc1ccco1 | 4.84% (inactive) |
| CN(C)C(=O)Cl | 5.68% (inactive) and 6.16% (inactive) |
| CCNc1nc(Cl)nc(NC(C)C)n1 | -5.74% (inactive) and -1.44% (inactive) |

Assay: qHTS RealTime-Glo MT Cell Viability Assay in HepG2 cells - 24 hour (AID 1224867); note: nearly all actives have a fitted effect of over 50% in size
Details: RealTime-Glo luminescence; series mostly up to 76.8 µM
How it was run: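 HepG2 cells were seeded at 600 cells/well together with NanoLuc luciferase and a cell-permeant prosubstrate, preincubated 5 h at 37 C/5% CO2, then pin-dosed with compounds in DMSO. Nonlytic luminescence from viable cells was read at each time point.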

| Compound | outcome |
| --- | --- |
| C=CCN=C=S | inactive |
| COc1nc(NC(C)C)nc(NC(C)C)n1 | inactive |
| O=P1(NCCCl)OCCCN1CCCl (stereo not drawn) | inactive |
| CN(C)C(=O)Nc1cccc(C(F)(F)F)c1 | inactive |
| COC(C)(C)CCCC(C)C/C=C/C(C)=C/C(=O)OC(C)C (stereo not drawn) | inactive |
| Cc1cc(O)ccc1Cl | inactive |
| CNC(=O)O/N=C(\SC)C(=O)N(C)C | inactive |
| CN(C)NC(=O)CCC(=O)O | inactive |
| Sc1ccccc1 | inactive |
| CNC(=O)Oc1cccc2ccccc12 | inactive |
| Cc1ccc(O)c(C)c1 | inactive |
| OCC(O)CCl (stereo not drawn) | inactive |
| Nc1cc(Cl)cc(Cl)c1 | inactive |
| N#Cc1ccccn1 | inactive |
| COC(=O)Nc1cccc(OC(=O)Nc2cccc(C)c2)c1 | inactive |
| CC(=O)/C=C/c1ccccc1 | inactive |
| CC[N+](=O)[O-] | inactive |
| COS(=O)(=O)OC | inactive |
| C=C(C)C(=O)OCC(CC)CCCC (stereo not drawn) | inactive |
| CC(C)CCCCCCOC(=O)c1ccccc1C(=O)OCCCCCCC(C)C | inactive |
| CN(C)C(=O)Cl | inactive |
| CCCOC(=O)c1ccccc1C(=O)OCCC | inactive |
| CCNc1nc(Cl)nc(NC(C)C)n1 | inactive |

Assay: qHTS RealTime-Glo MT Cell Viability Assay in HEK293 cells - 32 hour (AID 1224868); note: top concentration of the series differs between compounds; nearly all actives have a fitted effect of over 50% in size
Details: RealTime-Glo luminescence; series mostly up to 76.8 µM
How it was run: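 HEK293 cells were seeded at 600 cells/well together with NanoLuc luciferase and cell-permeant prosubstrate, preincubated 5 h at 37 C/5% CO2, then given compound in DMSO by pintool. Luminescence from viable-cell prosubstrate reduction was read repeatedly over 40 h.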

| Compound | Potency |
| --- | --- |
| O=P1(NCCCl)OCCCN1CCCl (stereo not drawn) | inactive |
| O=C(O)Cc1ccccc1 | inactive |
| CCOc1ccc(N)cc1 | inactive |
| CN(C)NC(=O)CCC(=O)O | inactive |
| Sc1ccccc1 | inactive |
| CNC(=O)Oc1cccc2ccccc12 | inactive |
| N#Cc1ccccn1 | inactive |
| CC(=O)/C=C/c1ccccc1 | inactive |
| CC[N+](=O)[O-] | inactive |
| COS(=O)(=O)OC | inactive |
| C=C(C)C(=O)OCC(CC)CCCC (stereo not drawn) | inactive |
| OCCCCO | inactive |
| CC(C)CCCCCCOC(=O)c1ccccc1C(=O)OCCCCCCC(C)C | inactive |
| CCCOC(=O)c1ccccc1C(=O)OCCC | inactive |
| CCNc1nc(Cl)nc(NC(C)C)n1 | inactive |
